Screening results from PubChem BioAssay.
GPT2 inhibitor = inhibitors of human GPT2 alanine aminotransferase; Recombinant GPT2, coupled pyruvate oxidase/HRP Amplex Red fluorescence; Potency, µM (series often up to 57.7 µM), usual class: inhibitors; 100,000 compounds, 0.25% hits; AID 1671188; also: nearly all actives have a fitted effect of over 60% in size
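GPT2 10ng/uL, a-KG 250uM, L-Ala 2mM, HEPES pH7.5 + 0.0001% Tween; 30 min RT. Then Amplex mix (PO/HRP/ThPP), 30 min RT dark, fluorescence. AOA 50uM used as positive control.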
NIH3T3 tox = cytotoxic compounds in NIH 3T3 cells | Potency, µM (titrated, usually from 96.7 µM), actives largely listed as inhibitors | AID 1345082 | NIH 3T3 viability, CellTiter-Glo ATP luminescence, 48-72 h | 94,000 compounds, 4.3% hits; also: nearly all actives have a fitted effect of over 55% in size
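NIH 3T3 cells at 400 cells/well received 23 nL of compound by pintool and were incubated 48 or 72 h at 37 °C. Viability was read as ATP-coupled CellTiter-Glo luminescence.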
NPR1 antag = blocks ANP-stimulated signaling of human Npr1 receptor. HEK293 hNpr1 GloSensor cGMP, ANP-stimulated luminescence. Potency, µM (titrated, usually from 46.3 µM), most hits filed as inhibitors. 76,000 compounds, 1.6% hits. AID 1347048; calls by dose curve; also: nearly all actives have a fitted effect of over 60% in size
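HEK293 cells stably expressing human Npr1 and cGMP GloSensor pGS-40F, loaded 2 h with 2% GloSensor reagent, given compound 30 min at room temperature. Luminescence read before and 20 min after 0.1 nM hNppA.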
FLuc inh-1 = Photinus pyralis luciferase inhibition. AID 1347043. P08659. purified P. pyralis luciferase, luminescence, biochemical. Potency, µM (doses to about 115 µM), actives largely listed as inhibitors. 76,000 compounds, 2.5% hits; also: nearly all actives have a fitted effect of over 65% in size
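Luminescence read by CCD imager after adding enzyme (10nM final) to wells holding compound, titrated in qHTS. Substrates 10uM each D-luciferin and ATP; buffer 50mM Tris acetate pH 7.5, 10mM Mg acetate, Tween-20, BSA.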
HEK cytotox = cytotoxic compounds in HEK 293 cells; Potency, µM (series often up to 115 µM), most hits filed as inhibitors; HEK 293 viability, ATP luminescence (CellTiter-Glo), 48-72 h; 94,000 compounds, 6.6% hits; also: nearly all actives have a fitted effect of over 60% in size
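HEK 293 seeded at 250 cells/well receive compound via pintool. After 48 or 72 hr at 37 degree Celsius, 5% CO2 and 95% humidity, CellTiter-Glo is dispensed and luminescence read following 10 min at room temperature.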
FLuc SDR -ATP = binders stabilizing firefly luciferase, without ATP | Purified FLuc-C-HiBiT, Nano-Glo HiBiT luminescence, no ATP | shares compounds with FLuc inh-1 | Potency, µM (top dose mostly 32.7 µM), usual class: activators | 1,300 compounds, 7.8% hits; also: nearly all actives have a fitted effect of over 55% in size
FLuc SDR ATP = binders stabilizing firefly luciferase, plus ATP. shares compounds with FLuc inh-1. purified FLuc-C-HiBiT + ATP, HiBiT complementation luminescence. Potency, µM (top dose mostly 32.7 µM), most hits filed as activators. 1,300 compounds, 8.7% hits. AID 1963319;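 also: signal reports ligand binding via conformational change of the enzyme rather than luciferase catalysis; nearly all actives have a fitted effect of over 55% in size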
FLuc inh-2 = firefly luciferase enzyme inhibition; shares compounds with FLuc inh-1; purified FLuc-C-HiBiT enzyme, luciferin luminescence; Potency, µM (highest dose often 32.7 µM), usual class: inhibitors; 1,300 compounds, 42% hits; AID 1963320; also: nearly all actives have a fitted effect of over 70% in size
Large screens that a line does not name were inactive (follow-up assays come after a bar, where shown). Rows were chosen to be rich in hits. Some 10% of all compounds tested hit in one or more screens of this group. Unless noted, calls follow the shape of the dose curve; as a rule, active = well fitted curve in the direction sought with a large enough effect; inconclusive = small, poorly fitted or top-dose-only effect, or another doubt; inactive = no such curve, though single readings can be large; an effect the other way counts as inactive or inconclusive.

Cc1ccc(CN2CC(C(=O)NCCc3noc(C4CC4)n3)CC2=O)cc1 (configuration not stated)	none (no result: NPR1 antag, FLuc inh-1)
COc1ccc(-c2ccc(C(=O)N3CCN(C(=O)c4c(C)noc4C)CC3)cc2)nn1	none (no result: GPT2 inhibitor, NPR1 antag, FLuc inh-1)
Cc1ccc(NC(=O)Nc2cccn3nc(C)nc23)cc1	GPT2 inhibitor inconclusive, NIH3T3 tox inconclusive, FLuc inh-1 7.9µM, HEK cytotox inconclusive | FLuc SDR -ATP inconclusive | FLuc SDR ATP inactive | FLuc inh-2 inconclusive
Cc1ccc(N2CCN(c3nc(C(=O)O)cs3)CC2)cc1	FLuc inh-1 1.4µM | FLuc SDR -ATP inactive | FLuc SDR ATP inconclusive | FLuc inh-2 2µM
C=CCN(C)C(=O)[C@@H](C)C1CC[C@@]2(C)Cc3sc(NC(=O)CN(C)C)nc3[C@@H](C)[C@@H]2[C@H]1O (some centres not stated)	FLuc inh-1 13µM | FLuc SDR -ATP inactive | FLuc SDR ATP inactive | FLuc inh-2 inactive
Cc1ccc(-c2cc3c(=O)n(CCNC(=O)C4CCCCC4)ccn3n2)c(C)c1	NIH3T3 tox inconclusive, NPR1 antag inconclusive, FLuc inh-1 2µM, HEK cytotox inconclusive | FLuc SDR -ATP inconclusive | FLuc SDR ATP inconclusive | FLuc inh-2 2.48µM
O=C(C1CCCC1)N1CCN(Cc2ccccc2-c2ccccc2F)CC1	NIH3T3 tox inconclusive, HEK cytotox inconclusive (no result: NPR1 antag, FLuc inh-1)
CNC(=O)c1nc2cccnc2n(CCOC)c1=O	none (no result: NPR1 antag, FLuc inh-1)
COc1ccc(CC2CCOC3(CCN(C(=O)c4ccc(C)s4)CC3)C2)cc1 (configuration not stated)	NIH3T3 tox inconclusive, HEK cytotox inconclusive (no result: NPR1 antag, FLuc inh-1)
COc1ccc(N2CCN(C(=O)c3noc(-c4ccc(C)cc4)n3)CC2)cc1	NIH3T3 tox inconclusive, FLuc inh-1 14µM, HEK cytotox inconclusive | FLuc SDR -ATP inactive | FLuc SDR ATP inactive | FLuc inh-2 inconclusive
Cc1ccc(-c2cc3c(=O)n(CCNC(=O)c4nccc5ccccc45)ccn3n2)c(C)c1	NIH3T3 tox inconclusive, FLuc inh-1 3.55µM, HEK cytotox 44.7µM | FLuc SDR -ATP inactive | FLuc SDR ATP inactive | FLuc inh-2 8.81µM
O=C1CC(c2ccccc2)N(C(=O)CNC(=O)Nc2ccc3c(c2)OCCO3)CCCCCN1 (configuration not stated)	FLuc inh-1 10µM | FLuc SDR -ATP inactive | FLuc SDR ATP inactive | FLuc inh-2 inconclusive
O=C(O)c1cccc2c1CCN2C(=O)c1ccc(F)cc1	NIH3T3 tox inconclusive, NPR1 antag inconclusive, FLuc inh-1 1.3µM | FLuc SDR -ATP inactive | FLuc SDR ATP 1.2µM | FLuc inh-2 1.8µM
COc1ccc(C(=O)N2CCCC(c3nc(-c4ccccc4)no3)CCNC(=O)CC2)c(OC)c1 (configuration not stated)	FLuc inh-1 inconclusive, HEK cytotox inconclusive
COc1ccc(-c2cc(N3CCCC(NC(=O)c4cccc5[nH]ccc45)C3)n[nH]2)cc1 (configuration not stated)	GPT2 inhibitor inconclusive, NIH3T3 tox 35.5µM, FLuc inh-1 14.1µM, HEK cytotox 44.7µM | FLuc SDR -ATP inactive | FLuc SDR ATP inactive | FLuc inh-2 inconclusive
O=C1N[C@@H]2CCN(S(=O)(=O)Cc3ccccc3)[C@@H]2C(=O)N1c1ccc(F)cc1	none
O=C(O)COCC(=O)N[C@H]1CCN2C(=O)c3cc(/C=C/c4ccccc4)ccc3NC(=O)[C@H]12	FLuc inh-1 7.9µM | FLuc SDR -ATP inactive | FLuc SDR ATP inconclusive | FLuc inh-2 inconclusive
CN1C[C@@H](NS(=O)(=O)c2ccccc2)C[C@H]1c1nc(Cc2ccccc2)no1	NIH3T3 tox inconclusive, HEK cytotox inconclusive
COc1ccc(NC(=O)O[C@@H]2C=C[C@H](c3c(C)nn(-c4ccc(F)cc4)c3C)C2)cc1	NIH3T3 tox inconclusive, FLuc inh-1 inconclusive, HEK cytotox inconclusive
CCc1nn(-c2ccc(OC)cc2)c(Oc2ccccc2F)c1CCC(=O)NCCOC	NIH3T3 tox inconclusive
COc1ccc(CN2C[C@H]3CN(S(=O)(=O)c4ccc(OC)cc4)CCN3C2=O)cc1	NIH3T3 tox inconclusive, NPR1 antag inconclusive, HEK cytotox inconclusive
O=C1OCCN1CCNc1ccc(-c2nc(-c3ccccc3F)no2)cn1	NIH3T3 tox inconclusive, NPR1 antag inconclusive, FLuc inh-1 5.62µM, HEK cytotox 44.7µM | FLuc SDR -ATP inactive | FLuc SDR ATP inactive | FLuc inh-2 inconclusive
O=C(Cc1cccc(Cl)c1)NCCNC(=O)c1ccc(-c2cccc(C(F)(F)F)c2)cc1	HEK cytotox inconclusive (no result: GPT2 inhibitor, NPR1 antag, FLuc inh-1)
COc1ccc(C(=O)NCCn2ccn3nc(-c4ccc(C)cc4C)cc3c2=O)c(C)c1	NIH3T3 tox inconclusive, NPR1 antag inconclusive, FLuc inh-1 3.55µM, HEK cytotox inconclusive | FLuc SDR -ATP inactive | FLuc SDR ATP inactive | FLuc inh-2 4.95µM
Cc1ccc(-c2cc3c(=O)n(CCNC(=O)c4ccc(C)s4)ccn3n2)c(C)c1	NIH3T3 tox inconclusive, FLuc inh-1 4.47µM, HEK cytotox inconclusive | FLuc SDR -ATP inactive | FLuc SDR ATP inconclusive | FLuc inh-2 7µM
CCOCCNC(=O)C1CCCN(c2nccc(Nc3ccc(C)cc3)n2)C1 (configuration not stated)	NIH3T3 tox inconclusive, HEK cytotox inconclusive (no result: NPR1 antag, FLuc inh-1)
O=C(c1ccc(F)cc1)N1CCC2(CC1)Cc1ccccc1NC2=O	none
COc1ccc(/C=C/c2ccc3c(c2)C(=O)N2CC[C@H](NC(=O)CCC(=O)O)[C@H]2C(=O)N3)cc1	FLuc inh-1 6.3µM | FLuc SDR -ATP inconclusive | FLuc SDR ATP inconclusive | FLuc inh-2 inconclusive
CC(C)c1ccc(C2=CC(c3ccc(C(C)C)cc3)n3nnnc3N2)cc1 (configuration not stated)	none (no result: GPT2 inhibitor, NIH3T3 tox, NPR1 antag, FLuc inh-1, HEK cytotox) | FLuc SDR -ATP inactive | FLuc SDR ATP inactive | FLuc inh-2 inactive
C=CCNC(=O)c1cccc2c(C)nnn12	GPT2 inhibitor inconclusive, FLuc inh-1 14µM | FLuc SDR -ATP inactive | FLuc SDR ATP inactive | FLuc inh-2 inactive
Cc1ccc(-c2cc3c(=O)n(CCNC(=O)c4ccccc4F)ccn3n2)c(C)c1	FLuc inh-1 6.31µM, HEK cytotox inconclusive | FLuc SDR -ATP inconclusive | FLuc SDR ATP inconclusive | FLuc inh-2 7µM
COc1ccc(Cc2ncc3c(n2)CN(C(=O)c2ccc(F)c(C)c2)C3)cc1	NIH3T3 tox inconclusive, HEK cytotox inconclusive
COCCNC(=O)[C@H]1C[C@H](Oc2ccccc2)CN1Cc1cccn1C	HEK cytotox inconclusive
